# High-throughput results as filed in PubChem BioAssay.
# A selection: hits, their analogues and other compounds. The true share with any hit is near 4%.
# TRPM1 prom inh = inhibitors of MITF-driven TRPM1 promoter in melanoma cells | SK-MEL-5 TRPM1 promoter luciferase, 24 h | inhibition, % at 12.5 µM | 330,000 compounds, 0.83% hits;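 active = mean inhibition across replicates of 60% or more, whatever share of single replicates reaches that level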
# LMP1 NFkB inh = inhibitors of Epstein-Barr LMP1-induced NF-kappaB reporter. LMP1-induced NF-kappaB luciferase reporter cells, luminescence. inhibition, % at 12.5 µM. 350,000 compounds, 0.69% hits. AID 504558; in the data active = inhibition above about 41%
# TROY signal inh = TROY signaling inhibition | Q293 LMP1-TROYcd NF-kB luciferase reporter, 4 h | inhibition, % at 10 µM | 360,000 compounds, 0.98% hits | AID 1347056;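 active = compounds whose plate-normalised and pattern-corrected inhibition of the luciferase reporter signal at the single screening dose is 50% or more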
# HIF-2a inh = blocks HIF-2a reporter activity; 786-0 RCC cells HIF-2a reporter, luciferase luminescence, overnight; 360,000 compounds, 0.72% hits; inhibition, % at 18.8 µM;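 active = inhibition of the luminescence signal of 40% or more relative to plate controls, in a single-dose primary screen at 18.75 µM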
# TWEAK Fn14 block = inhibitors of TWEAK-Fn14 interaction signaling; 360,000 compounds, 2% hits; TWEAK-stimulated Fn14 reporter cells, luciferase luminescence, 8 h; inhibition, % at 10 µM; AID 1159606; in the data active = inhibition above about 50%
# Peg3 promoter = inhibitors of Peg3 promoter; HeLa PEG-Prom luciferase reporter, luminescence, overnight; inhibition, % at 20 µM; 360,000 compounds, 1.7% hits;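 active = inhibition of at least 50% at 20 µM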
# A number is an active result; 0 = inactive; - = not tested or not shown.
SMILES,TRPM1 prom inh,LMP1 NFkB inh,TROY signal inh,HIF-2a inh,TWEAK Fn14 block,Peg3 promoter
COC(=O)c1cc(C(=O)c2cc(Br)ccc2O)coc1=N,0,0,0,0,0,0
Cc1nonc1NC(=O)CSc1nc(C23CC4CC(CC(C4)C2)C3)nc2ccccc12,0,0,0,0,66.4,0
COc1ccc(C(=O)c2c(C(F)(F)F)oc3c2C(=O)c2ccccc2C3=O)cc1OC,90,0,51,0,58,89
CCOc1ccc(NC(=O)Nc2cc(OCC(F)(F)F)cc(OCC(F)(F)F)c2)cc1,0,0,0,0,0,0
Cc1ccccc1C(=O)N1CCC(C(=O)N2CCN(c3ncccn3)CC2)CC1,0,0,0,0,0,0
Cc1ccc(S(=O)(=O)N2CCCN(C(=O)c3cc4ccccc4[nH]3)CC2)cc1,0,0,0,0,0,0
Cn1c(-c2ccccc2)c(C=O)c2ccccc21,0,0,0,0,0,0
CCn1c(=Nc2ccc(N3CCOCC3)cc2)ccc2ccccc21,0,0,0,0,0,0
O=C(CCCN1C(=O)/C(=C/c2ccco2)SC1=S)Nc1cccc(C(=O)O)c1,0,0,0,0,0,0
CCOc1cc(/C=C2/SC(=S)N(Cc3ccccc3)C2=O)ccc1O,0,0,0,0,0,0
COc1ccccc1N/N=C/c1ccc2c(c1)OCO2,0,0,0,0,60.3,0
CCN1CCN(c2ccc(S(=O)(=O)N3CCCCC3)cc2NC(=O)/C=C/c2cc(OC)ccc2OC)CC1,0,0,0,0,0,101
CC(C)C[C@H](NC(=O)c1nc[nH]c1C(=O)NCCCCCNC(=O)OC(C)(C)C)C(=O)OCc1ccccc1,0,0,0,0,0,0
Cc1cc(F)ccc1S(=O)(=O)N(C(=O)c1ccncc1)c1ccc(OC(=O)c2ccncc2)cc1,0,0,62,0,56,0
O=C(Nc1ccccc1C(=O)NCCCN1CCOCC1)c1ccc(Cl)cc1,0,0,0,0,0,0
Cc1ccc2c(CN3CCC(C)CC3)cc(=O)oc2c1C,0,0,0,0,0,0
Cc1ccnc(NC(=O)c2ccc(C(=O)c3ccccc3)cc2)c1,0,49.6,61.4,0,88.4,0
COc1ccc2[nH]cc(/C=C/c3cc[n+](C)cc3)c2c1,0,0,0,0,0,0
O=C1/C(=C/c2ccccc2O)SC(=S)N1Cc1cccnc1,0,0,0,0,0,108
CCN1CCN(c2ccc(NC(=O)CCc3c(C)nc4c(-c5ccccc5)c(C)nn4c3C)cc2)CC1,0,0,0,0,0,70
O=C(Nc1cccc(O)c1)c1cc(-c2ccccc2Cl)on1,0,0,50.6,0,77.1,0
O=C(CSc1nc(C(F)(F)F)cc(=O)[nH]1)N1CCC(Cc2ccccc2)CC1,0,0,0,0,0,0
Cc1ccc(C(=O)Nc2ccc3c(c2)CCC3)cc1,0,0,0,0,71.3,0
Oc1ccccc1C1=Nc2ncnn2C(c2ccc(F)cc2)C1 (stereo not drawn),0,61.8,0,0,0,0
COc1ccc(S(=O)(=O)N(C)C[C@@H]2Oc3cc(Br)ccc3S(=O)(=O)N([C@H](C)CO)C[C@@H]2C)cc1,-,0,0,0,0,54
SMILES,TRPM1 prom inh,LMP1 NFkB inh,TROY signal inh,HIF-2a inh,TWEAK Fn14 block,Peg3 promoter
COc1ccc(N/N=C(\C#N)C(N)=O)cc1,0,0,0,0,0,0
CC1CCN(S(=O)(=O)c2ccc(NC(=O)C3CCCCC3C(=O)O)cc2)CC1 (stereo not drawn),0,0,0,0,0,0
Cc1ccc(S(=O)(=O)N2CCN(C(=O)COC(=O)CCOc3ccccc3C)CC2)c(C)c1,0,0,0,0,0,0
Cc1nc(SCC(=O)N2CCCC2=O)nc(C)c1C,0,0,0,0,0,0
Nc1cc2c(cc1[N+](=O)[O-])-c1ccccc1C2=NO,0,0,0,0,72.5,0
O=C(NC(CSCc1ccccc1)C(=O)N/N=C/c1ccc(O)cc1O)c1ccc([N+](=O)[O-])cc1 (stereo not drawn),70,0,0,0,0,51
O=C(CCc1nnc(Cc2ccc(-c3ccccc3)cc2)o1)NCCc1ccccn1,0,0,0,0,0,0
COCCNc1nc(NCC2CCCCC2)c2sc(-c3ccccc3)cc2n1,-,-,0,0,0,0
COCCNC(=O)C1(C)CCCN(C(=O)c2ccc(N(C)C)cc2)C1 (stereo not drawn),-,-,0,0,0,0
C#CCOCCOCCOCCNc1nc(N2CCN(C(=O)[C@H](CCCN=C(N)N)n3cc(C(N)[C@@H](C)CC)nn3)CC2)nc(N2CCN(C(=O)[C@H](CCC(=O)O)n3cc([C@@H](N)CO)nn3)CC2)n1 (stereo partly drawn),0,0,0,0,0,0
COc1ccc(-c2csc(NC(=O)C3CCN(c4ncnc5sc(C)c(C)c45)CC3)n2)cc1OC,86,0,70,0,102,0
OC[C@@H]1CN(Cc2ccc(-c3ccccc3)cc2)C[C@H](n2cnc3c(NCc4ccc(F)cc4)ncnc32)O1,-,-,50,0,88,0
Cc1cc(C(=O)COc2cccnc2[N+](=O)[O-])c(C)n1Cc1ccco1,0,0,0,0,0,0
O=C(COC(=O)c1ccccc1[N+](=O)[O-])c1ccc(C2CCCCC2)cc1,0,0,78,0,81,0
O=C(CN1C(=O)NC2(CCCC2)C1=O)Nc1cc(Cl)ccc1N1CCOCC1,0,0,0,0,0,0
O=C(N/N=C/c1ccc2c(c1)OCO2)C1CC1,0,0,0,0,0,0
CN1CCN(C2=Cc3cc(Cl)ccc3Sc3cc(F)ccc32)CC1,0,0,0,0,0,94
O=C(CC(C(=O)c1ccccc1)c1ccccc1)c1ccccc1 (stereo not drawn),0,0,0,0,0,0
Cc1ccc(NC(=O)/C(Cl)=C\c2ccccc2)cc1,0,0,0,0,0,0
CC(Oc1ccc(Cl)cc1Cl)C(=O)Nc1ccc2oc(-c3ccncc3)nc2c1 (stereo not drawn),0,0,58.9,0,54.0,0
O=C1NC(=S)NC1=Cc1ccc2c(c1)CCC2,0,93,0,0,0,0
NC(=S)NC1CCS(=O)(=O)C1 (stereo not drawn),0,0,0,0,0,0
O=C(NC(=S)N1CCCCC1c1cccnc1)c1ccc(F)cc1 (stereo not drawn),0,0,73,0,0,0
OCCN1CCN(C2Cc3cc(Cl)ccc3Sc3ccc(Cl)cc32)CC1 (stereo not drawn) (tested in a mixture with another compound),0,0,0,0,0,65
COc1ccc(CNC(=O)C(c2cccs2)N(Cc2ccco2)C(=O)Cc2cccs2)cc1 (stereo not drawn),0,0,0,0,0,57
SMILES,TRPM1 prom inh,LMP1 NFkB inh,TROY signal inh,HIF-2a inh,TWEAK Fn14 block,Peg3 promoter
Cc1ccc(S(=O)(=O)N2CCN(C(=O)CSc3nnnn3C)C2)cc1,0,62.1,0,0,0,0
O=C1c2ccccc2CN1CCNC(=S)NC1CCCCC1,0,49,0,0,0,0
O=C(CSc1nc2ccc(Nc3nc(N4CCOCC4)nc(N4CCOCC4)n3)cc2s1)Nc1ccccc1F,0,0,0,0,0,0
CCCNC(=O)C(Cc1ccc(I)cc1)NC(=O)c1ccc(C#N)cc1 (stereo not drawn),0,0,0,0,0,0
COc1ccc(N2CCN(c3cc(C(=O)Nc4cc(OC)c(OC)c(OC)c4)ncn3)CC2)cc1OC,-,-,0,0,0,0
CC(C)(CNC(=O)c1cc2c(s1)CCCC2)N1CCOCC1,0,0,0,0,0,0
CN(C(=O)c1cccc(NC(=O)Cc2ccc(NC(=O)C3CCCN(C(=O)CCc4ccccc4)C3)cc2)c1)C1CC1 (stereo not drawn),0,0,0,0,0,0
CC(=O)c1ccc(NC(=O)COC(=O)c2c3c(nc4ccccc24)/C(=C\c2cccs2)CCC3)cc1,0,0,0,0,57,56
